Measurements from the supplement of paper PMC11732987, “Enantioselective OTUD7B fragment discovery through chemoproteomics screening and high-throughput optimisation” (Communications Chemistry, 2025).

How the values were obtained:
Assay in all cases: log2 ratio of Biotin-Ahx-Ub-VS probe labelling (fragment/DMSO); higher = less target engagement (more negative = stronger competition), active = hit call of the paper (q ≤ 0.05, log2 ratio ≤ -1)
Settings in all cases: compound concentration: 200 uM; treatment time: 3 h
[1] = molecular target: USP9X (UniProt Q93008)
Sequence of USP9X (Q93008 whole entry, the tested form may be a part): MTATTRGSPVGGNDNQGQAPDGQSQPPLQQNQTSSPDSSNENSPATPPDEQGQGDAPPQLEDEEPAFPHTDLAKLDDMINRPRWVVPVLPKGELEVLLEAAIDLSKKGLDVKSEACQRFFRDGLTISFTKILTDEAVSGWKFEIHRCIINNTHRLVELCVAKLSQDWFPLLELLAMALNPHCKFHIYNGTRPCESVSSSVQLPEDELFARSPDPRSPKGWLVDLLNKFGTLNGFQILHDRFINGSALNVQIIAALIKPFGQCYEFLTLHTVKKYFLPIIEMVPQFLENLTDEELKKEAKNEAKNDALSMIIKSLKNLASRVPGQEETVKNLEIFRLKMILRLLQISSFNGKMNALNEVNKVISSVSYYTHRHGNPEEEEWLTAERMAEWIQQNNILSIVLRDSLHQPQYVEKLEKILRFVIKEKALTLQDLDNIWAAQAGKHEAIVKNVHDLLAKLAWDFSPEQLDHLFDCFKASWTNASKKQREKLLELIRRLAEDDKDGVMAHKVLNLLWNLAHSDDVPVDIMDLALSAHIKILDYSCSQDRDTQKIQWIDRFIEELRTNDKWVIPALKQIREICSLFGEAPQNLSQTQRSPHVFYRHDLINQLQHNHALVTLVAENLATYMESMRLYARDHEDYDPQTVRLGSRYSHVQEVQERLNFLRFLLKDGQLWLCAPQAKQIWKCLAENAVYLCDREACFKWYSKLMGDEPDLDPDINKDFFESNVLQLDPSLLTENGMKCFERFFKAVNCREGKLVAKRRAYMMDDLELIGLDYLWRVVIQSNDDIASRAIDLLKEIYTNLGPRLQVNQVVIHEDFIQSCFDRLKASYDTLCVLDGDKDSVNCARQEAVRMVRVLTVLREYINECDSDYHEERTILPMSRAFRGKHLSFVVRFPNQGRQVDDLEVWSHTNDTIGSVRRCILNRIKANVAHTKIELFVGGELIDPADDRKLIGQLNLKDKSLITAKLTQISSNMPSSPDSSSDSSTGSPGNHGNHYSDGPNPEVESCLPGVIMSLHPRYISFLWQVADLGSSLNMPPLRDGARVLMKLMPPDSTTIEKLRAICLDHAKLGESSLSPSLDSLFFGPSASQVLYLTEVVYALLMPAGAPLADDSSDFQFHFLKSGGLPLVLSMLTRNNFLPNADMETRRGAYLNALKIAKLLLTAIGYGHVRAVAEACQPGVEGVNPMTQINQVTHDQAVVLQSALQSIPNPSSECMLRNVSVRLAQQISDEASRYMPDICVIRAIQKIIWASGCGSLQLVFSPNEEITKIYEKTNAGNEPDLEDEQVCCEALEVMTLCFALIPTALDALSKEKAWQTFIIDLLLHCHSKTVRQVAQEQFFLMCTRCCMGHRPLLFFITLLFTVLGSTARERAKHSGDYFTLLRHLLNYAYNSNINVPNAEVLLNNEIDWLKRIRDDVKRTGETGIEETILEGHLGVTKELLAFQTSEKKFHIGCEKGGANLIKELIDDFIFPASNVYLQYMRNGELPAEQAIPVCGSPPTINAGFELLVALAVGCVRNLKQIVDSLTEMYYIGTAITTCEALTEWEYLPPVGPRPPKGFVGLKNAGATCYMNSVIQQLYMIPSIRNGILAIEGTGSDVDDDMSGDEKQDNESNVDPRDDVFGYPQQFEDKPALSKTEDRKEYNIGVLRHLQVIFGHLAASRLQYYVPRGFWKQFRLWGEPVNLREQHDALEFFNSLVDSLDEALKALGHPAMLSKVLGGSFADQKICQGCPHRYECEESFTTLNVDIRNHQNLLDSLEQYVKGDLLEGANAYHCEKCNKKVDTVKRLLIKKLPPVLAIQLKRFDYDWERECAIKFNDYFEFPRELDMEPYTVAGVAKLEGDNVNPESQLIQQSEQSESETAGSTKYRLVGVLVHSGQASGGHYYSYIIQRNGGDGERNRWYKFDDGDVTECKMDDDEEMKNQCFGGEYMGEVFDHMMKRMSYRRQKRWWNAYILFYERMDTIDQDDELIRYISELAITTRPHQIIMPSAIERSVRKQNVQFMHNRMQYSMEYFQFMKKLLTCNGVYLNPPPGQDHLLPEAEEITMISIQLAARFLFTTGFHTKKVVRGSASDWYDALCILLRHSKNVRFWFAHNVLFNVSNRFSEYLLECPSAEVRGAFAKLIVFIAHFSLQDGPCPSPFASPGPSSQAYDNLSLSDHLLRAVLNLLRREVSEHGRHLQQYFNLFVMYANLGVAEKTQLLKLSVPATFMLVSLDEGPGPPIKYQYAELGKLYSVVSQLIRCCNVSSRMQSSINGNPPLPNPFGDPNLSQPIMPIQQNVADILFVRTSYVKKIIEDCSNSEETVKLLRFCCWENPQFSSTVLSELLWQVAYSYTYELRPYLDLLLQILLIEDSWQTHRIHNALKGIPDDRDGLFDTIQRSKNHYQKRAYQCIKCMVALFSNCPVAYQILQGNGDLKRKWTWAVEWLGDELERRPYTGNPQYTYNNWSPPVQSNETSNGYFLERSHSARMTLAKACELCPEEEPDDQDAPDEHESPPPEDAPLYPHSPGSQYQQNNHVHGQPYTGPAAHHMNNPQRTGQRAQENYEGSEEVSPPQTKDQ
Outline: (§1)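 Labelled DUBs from HEK293T lysate were NeutrAvidin-enriched, digested with LysC and trypsin, and run by diaPASEF LC-MS/MS. Before that, each 495 µg sample in Tris/CHAPS/IGEPAL buffer with protease inhibitors was treated in triplicate with fragment at 200 µM or vehicle for 3 h, then with Biotin-Ahx-Ub-VS at 0.5 µM final for 1 h. Values are average log2 ratios of fragment over vehicle by unpaired t-test, based on global-median-normalised Spectronaut label-free quantities from proteins with ≥2 unique peptides.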

[2] = molecular target: UniProt O00487
Sequence of UniProt O00487 (O00487 whole entry): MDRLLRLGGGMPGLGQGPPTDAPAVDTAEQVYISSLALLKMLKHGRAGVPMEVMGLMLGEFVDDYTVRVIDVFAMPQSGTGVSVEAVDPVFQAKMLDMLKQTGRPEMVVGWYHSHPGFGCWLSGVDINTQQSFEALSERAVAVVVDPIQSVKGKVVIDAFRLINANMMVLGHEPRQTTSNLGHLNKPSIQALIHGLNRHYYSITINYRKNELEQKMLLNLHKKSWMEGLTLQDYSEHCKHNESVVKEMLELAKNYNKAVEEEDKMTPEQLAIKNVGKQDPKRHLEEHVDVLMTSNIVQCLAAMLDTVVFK
Outline: as §1

[3] = molecular target: UniProt O00507
Outline: as §1

[4] = molecular target: UniProt P51784
Sequence of UniProt P51784 (P51784 whole entry): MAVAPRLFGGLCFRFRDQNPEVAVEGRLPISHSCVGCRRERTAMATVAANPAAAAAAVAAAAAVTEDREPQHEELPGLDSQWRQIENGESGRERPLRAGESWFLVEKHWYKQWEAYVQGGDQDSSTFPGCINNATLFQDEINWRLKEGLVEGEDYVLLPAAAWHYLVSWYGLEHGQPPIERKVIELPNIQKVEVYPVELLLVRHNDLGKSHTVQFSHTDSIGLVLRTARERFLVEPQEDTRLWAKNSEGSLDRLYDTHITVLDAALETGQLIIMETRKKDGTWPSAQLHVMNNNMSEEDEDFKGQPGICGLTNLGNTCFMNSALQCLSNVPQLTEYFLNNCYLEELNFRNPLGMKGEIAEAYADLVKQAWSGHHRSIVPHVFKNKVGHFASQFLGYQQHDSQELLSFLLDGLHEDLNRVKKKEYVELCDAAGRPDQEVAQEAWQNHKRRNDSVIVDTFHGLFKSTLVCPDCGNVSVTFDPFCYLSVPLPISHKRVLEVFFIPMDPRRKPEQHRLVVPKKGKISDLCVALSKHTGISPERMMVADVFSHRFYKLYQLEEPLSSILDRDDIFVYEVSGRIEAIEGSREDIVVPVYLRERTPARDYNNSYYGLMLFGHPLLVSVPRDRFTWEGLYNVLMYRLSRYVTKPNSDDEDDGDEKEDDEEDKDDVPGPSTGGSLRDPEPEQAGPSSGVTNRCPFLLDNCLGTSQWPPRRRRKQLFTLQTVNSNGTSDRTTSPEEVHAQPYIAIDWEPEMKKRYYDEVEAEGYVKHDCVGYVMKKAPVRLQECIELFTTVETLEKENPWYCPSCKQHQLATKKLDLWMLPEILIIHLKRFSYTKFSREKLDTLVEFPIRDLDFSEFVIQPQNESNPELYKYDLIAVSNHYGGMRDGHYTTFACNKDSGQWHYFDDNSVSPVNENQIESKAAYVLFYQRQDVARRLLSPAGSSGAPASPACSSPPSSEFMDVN
Outline: as §1

[5] = molecular target: T1, UniProt Q5T2D3
T1 sequence (whole entry): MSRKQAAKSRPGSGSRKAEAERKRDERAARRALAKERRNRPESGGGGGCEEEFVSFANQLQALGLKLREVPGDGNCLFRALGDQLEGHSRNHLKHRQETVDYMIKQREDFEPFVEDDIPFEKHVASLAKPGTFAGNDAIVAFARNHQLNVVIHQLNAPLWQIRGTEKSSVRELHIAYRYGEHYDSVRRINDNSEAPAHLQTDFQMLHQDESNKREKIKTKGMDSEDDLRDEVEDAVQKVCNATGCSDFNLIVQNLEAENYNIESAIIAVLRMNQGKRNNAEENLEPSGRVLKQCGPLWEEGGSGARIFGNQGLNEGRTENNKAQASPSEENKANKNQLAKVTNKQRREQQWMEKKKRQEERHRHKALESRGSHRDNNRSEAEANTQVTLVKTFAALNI
Outline: as §1

[6] = molecular target: T2, UniProt Q8TE49
T2 sequence (whole entry): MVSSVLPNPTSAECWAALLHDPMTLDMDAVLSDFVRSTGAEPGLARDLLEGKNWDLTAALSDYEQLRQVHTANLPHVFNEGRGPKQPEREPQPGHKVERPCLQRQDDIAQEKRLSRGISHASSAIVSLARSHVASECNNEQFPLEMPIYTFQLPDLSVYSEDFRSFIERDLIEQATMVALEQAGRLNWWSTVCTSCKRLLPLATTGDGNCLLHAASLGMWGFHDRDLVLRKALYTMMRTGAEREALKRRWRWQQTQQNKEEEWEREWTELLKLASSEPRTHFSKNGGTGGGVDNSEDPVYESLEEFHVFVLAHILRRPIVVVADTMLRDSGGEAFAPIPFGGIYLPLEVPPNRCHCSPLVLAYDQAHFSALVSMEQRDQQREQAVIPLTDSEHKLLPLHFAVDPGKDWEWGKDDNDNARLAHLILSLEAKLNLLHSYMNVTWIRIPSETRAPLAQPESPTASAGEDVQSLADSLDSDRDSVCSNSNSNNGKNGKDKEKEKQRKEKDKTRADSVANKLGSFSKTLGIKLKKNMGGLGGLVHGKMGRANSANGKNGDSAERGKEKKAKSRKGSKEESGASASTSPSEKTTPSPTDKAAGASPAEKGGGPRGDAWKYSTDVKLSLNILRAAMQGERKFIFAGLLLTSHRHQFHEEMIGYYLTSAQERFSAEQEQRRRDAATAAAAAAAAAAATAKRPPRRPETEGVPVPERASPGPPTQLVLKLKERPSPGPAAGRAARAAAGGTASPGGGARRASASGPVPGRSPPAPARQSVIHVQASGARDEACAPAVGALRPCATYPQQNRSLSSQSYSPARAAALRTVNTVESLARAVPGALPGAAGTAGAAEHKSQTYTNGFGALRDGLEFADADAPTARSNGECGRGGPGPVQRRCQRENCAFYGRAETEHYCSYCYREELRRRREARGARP
Outline: as §1

[7] = molecular target: T3, UniProt Q9P2H5
T3 sequence (whole entry): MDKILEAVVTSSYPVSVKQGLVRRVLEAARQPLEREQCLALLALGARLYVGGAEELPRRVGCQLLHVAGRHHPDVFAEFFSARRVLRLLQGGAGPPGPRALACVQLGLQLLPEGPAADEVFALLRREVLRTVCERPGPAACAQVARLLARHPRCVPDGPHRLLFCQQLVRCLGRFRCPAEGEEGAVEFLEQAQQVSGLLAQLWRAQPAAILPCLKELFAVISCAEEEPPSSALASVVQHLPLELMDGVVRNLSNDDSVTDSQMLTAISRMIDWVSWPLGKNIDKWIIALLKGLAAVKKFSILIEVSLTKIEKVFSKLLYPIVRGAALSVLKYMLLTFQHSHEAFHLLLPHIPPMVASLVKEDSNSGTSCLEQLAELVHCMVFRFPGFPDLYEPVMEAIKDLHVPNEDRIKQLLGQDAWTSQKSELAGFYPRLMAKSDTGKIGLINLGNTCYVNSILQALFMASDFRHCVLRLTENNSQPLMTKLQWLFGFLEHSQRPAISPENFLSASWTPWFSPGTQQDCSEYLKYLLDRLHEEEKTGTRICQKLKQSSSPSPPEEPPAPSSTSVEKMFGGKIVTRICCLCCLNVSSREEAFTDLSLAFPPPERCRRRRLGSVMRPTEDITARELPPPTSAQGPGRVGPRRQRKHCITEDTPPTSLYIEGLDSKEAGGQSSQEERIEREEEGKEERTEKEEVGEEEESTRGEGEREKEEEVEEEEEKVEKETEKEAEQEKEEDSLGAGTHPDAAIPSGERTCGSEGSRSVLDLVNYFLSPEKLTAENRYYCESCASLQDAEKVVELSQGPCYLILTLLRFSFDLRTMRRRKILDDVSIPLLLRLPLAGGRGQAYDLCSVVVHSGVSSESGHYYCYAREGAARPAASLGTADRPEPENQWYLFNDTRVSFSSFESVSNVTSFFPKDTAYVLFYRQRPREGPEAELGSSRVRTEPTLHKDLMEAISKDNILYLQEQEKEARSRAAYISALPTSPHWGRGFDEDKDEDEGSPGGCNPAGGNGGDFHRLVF
Outline: as §1

[8] = molecular target: T4, UniProt Q9UGI0
T4 sequence (whole entry): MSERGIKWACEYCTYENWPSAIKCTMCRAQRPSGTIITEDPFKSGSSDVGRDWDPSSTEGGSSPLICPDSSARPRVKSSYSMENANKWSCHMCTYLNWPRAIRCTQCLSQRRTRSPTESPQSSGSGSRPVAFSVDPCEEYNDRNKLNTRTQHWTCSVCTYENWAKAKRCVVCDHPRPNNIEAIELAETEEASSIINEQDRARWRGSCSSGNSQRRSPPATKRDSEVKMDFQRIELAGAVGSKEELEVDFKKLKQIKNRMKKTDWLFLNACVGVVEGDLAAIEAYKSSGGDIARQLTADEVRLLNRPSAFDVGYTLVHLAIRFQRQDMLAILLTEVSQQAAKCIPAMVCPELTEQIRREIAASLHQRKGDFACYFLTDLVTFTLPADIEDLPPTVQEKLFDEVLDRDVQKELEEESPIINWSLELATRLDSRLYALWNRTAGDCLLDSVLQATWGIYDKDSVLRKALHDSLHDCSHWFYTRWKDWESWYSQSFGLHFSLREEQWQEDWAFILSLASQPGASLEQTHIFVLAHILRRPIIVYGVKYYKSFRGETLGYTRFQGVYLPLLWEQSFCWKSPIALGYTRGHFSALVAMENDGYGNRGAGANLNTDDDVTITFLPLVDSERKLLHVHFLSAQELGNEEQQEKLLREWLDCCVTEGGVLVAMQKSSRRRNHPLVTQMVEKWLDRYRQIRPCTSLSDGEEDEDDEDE
Outline: as §1

[9] = molecular target: T5, YOD1 (UniProt Q5VVQ6)
T5 sequence (whole entry): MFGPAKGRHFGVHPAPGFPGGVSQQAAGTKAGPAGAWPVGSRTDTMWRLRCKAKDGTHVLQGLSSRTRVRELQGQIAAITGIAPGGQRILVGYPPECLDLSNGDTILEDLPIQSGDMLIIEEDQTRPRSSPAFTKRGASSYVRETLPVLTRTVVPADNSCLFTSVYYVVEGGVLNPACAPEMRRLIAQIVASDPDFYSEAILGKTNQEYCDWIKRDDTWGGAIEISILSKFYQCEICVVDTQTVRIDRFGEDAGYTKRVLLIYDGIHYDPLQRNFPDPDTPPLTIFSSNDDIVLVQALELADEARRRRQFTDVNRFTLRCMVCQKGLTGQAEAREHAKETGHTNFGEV
Outline: as §1

Measured: log2 ratio of Biotin-Ahx-Ub-VS probe labelling

O=C(CCl)N1CCC[C@@H]1c1ccon1
inactive: [1] -0.32 | [2] -0.227 | [3] -0.592 | [4] -0.16 | [5] -0.395 | [6] -0.398 | [7] -0.248 | [8] -0.626 | [9] -0.749
